The nature of experiment [1]: Nuclear factor erythroid 2-related factor 2/antioxidant responsive element (Nrf2/ARE) small molecule agonists: qHTS cell viability counter screen in human keratinocytes (AID 1919968; active = well fitted cell-killing curve with a large enough effect in the repeat runs; note: nearly all actives have a fitted effect of over 55% in size). The procedure, abridged:
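HaCaT ARE reporter line, 1,500 cells/well; 5 h settle, 37 C/5% CO2; cpd in DMSO pinned; 23 h exposure; CellTiter-Fluor, 1 h; fluorescence.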
Background: In qHTS, concentration-response curves come from the screen itself.

Experiment [2] can be described thus: Nuclear factor erythroid 2-related factor 2/antioxidant responsive element (Nrf2/ARE) small molecule agonists: luciferase reporter gene qHTS assay in human keratinocytes (AID 1919969). Note: nearly all actives have a fitted effect of over 35% in size. Note: potency is the fitted concentration of half-maximal effect.
Experiment [3] deals with Gonadotropin-releasing hormone receptor (Homo sapiens) (UniProt P30968). Description: Human gonadotropin-releasing hormone receptor (GnRHR) small molecule agonists, calcium flux assay in GnRHR-HEK293 cells (AID 1920063). Note: nearly all actives have a fitted effect of over 35% in size. The procedure, abridged: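 GnRHR-HEK293, 1500 cells/well, 18 h 37 C/5% CO2; Ca dye 1 h 37 C; cpd pinned (DMSO), agonist mode; kinetic FL 480/540, 3 min, 1 s reads; 15 conc, n=3.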
A general note: Calcium flux is commonly read through the fluorescence of an indicator in the cells.

Experiment [4] is described as follows: p53 small molecule agonists, cell-based qHTS assay with human liver microsomes (AID 1963577).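 Note: p53 response element beta-lactamase reporter cells with liver microsomes plus NADPH.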 The procedure, abridged: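 Metabolically competent format: test substances, human liver microsomes and NADPH (both 0.5 mg/mL final) incubated with p53RE-bla cells 16 h at 37 C. Beta-lactamase reporter signal then quantified by fluorescence.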
Experiment [5] is described as follows: p53 small molecule agonists, cell-based qHTS assay with rat liver microsomes (AID 1963578). The procedure, abridged:
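Each plate received p53RE-bla cells, then compound, then rat liver microsomes and NADPH (both 0.5 mg/mL final). Plates were held 16 h at 37 C, and beta-lactamase activity was detected with LiveBLAzer over 2 h.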

Experiment [6] can be described thus: p53 small molecule agonists, cell-based qHTS assay: qHTS cell viability counter screen (AID 1963581). Note: nearly all actives have a fitted effect of over 45% in size. The procedure, abridged:
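HCT-116 p53RE-bla cells, 4,000/well, plated 5 h before compound pin transfer; 16 h at 37 C; bla substrate 2 h RT; then CellTiter-Glo, 30 min RT, luminescence.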

The target of experiment [7] is 5-hydroxytryptamine receptor 2A (Homo sapiens) (UniProt P28223). Description: 5-hydroxytryptamine receptor 2A (HTR2A) small molecule antagonists, cell-based qHTS assay (AID 1963586). Note: nearly all actives have a fitted effect of over 45% in size. The procedure, abridged:
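Antagonist-mode intracellular calcium assay: DOI (4 nM) added after 5 min compound pre-incubation at room temperature to dye-loaded HTR2A-CHO cells. Fluorescence followed for 3 min, sampled every second.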

Experiment [8] shares this target. Briefly: 5-hydroxytryptamine receptor 2A (HTR2A) small molecule agonists, cell-based qHTS assay (AID 1963587). Note: nearly all actives have a fitted effect of over 30% in size. The procedure, abridged:
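HTR2A-CHO cells, plated 18 h at 37 C/5% CO2, dye-loaded 1 h at 37 C; compounds in DMSO added by pin tool (agonist mode). Intracellular calcium flux read as kinetic fluorescence on FDSS over 2 min at 1 s intervals.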

In experiment [9] the target is Muscarinic acetylcholine receptor M1 (Homo sapiens) (UniProt P11229). Briefly: Cholinergic receptor muscarinic 1 (CHRM1) small molecule antagonists, cell-based qHTS assay (AID 1963588). Note: nearly all actives have a fitted effect of over 40% in size. The procedure, abridged:
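CHRM1-CHO calcium-flux assay, antagonist mode. Cells were seeded 18 h, dye-loaded 1 h at 37 C and given compound for 5 min at RT, then acetylcholine was added at 50nM. FDSS fluorescence was read 3 min; 15 concentrations, three runs.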

Experiment [10] has the same target. Briefly: Cholinergic receptor muscarinic 1 (CHRM1) small molecule agonists, cell-based qHTS assay (AID 1963589). Note: nearly all actives have a fitted effect of over 35% in size. The procedure, abridged: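 Human M1 in stable CHO line; 18 h plating, 1 h dye load 37 C; cpd added (agonist mode); Ca2+ fluorescence kinetic read, 1 s intervals; 15 conc, 3 runs.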
Experiment [11] has as its target Beta-2 adrenergic receptor (Homo sapiens) (UniProt P07550). Description: Adrenergic beta2 receptor (ADRB2) small molecule antagonists, cell-based qHTS assay (AID 1963592). Note: series mostly up to about 92 µM; nearly all actives have a fitted effect of over 50% in size. The procedure, abridged:
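Cells (CHO, stable ADRB2 overexpression) incubated 18-20hr at 37C; compounds added from DMSO; agonist mix (1nM isoproterenol, 100uM IBMX, 25uM Ro-20-1724) added; 0.5hr RT; d2-cAMP and anti-cAMP-cryptate added; 1hr RT; 665/615 nm read.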

The target of experiment [12] is D(2) dopamine receptor (Homo sapiens) (UniProt P14416). Briefly: Dopamine D2 receptor (DRD2) small molecule antagonists, cell-based qHTS assay (AID 1963595; active = well fitted inhibition curve with a large enough effect in the signal ratio in the repeat runs, with a control signal flat; the % refers to the signal ratio). The procedure, abridged: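 Human DRD2 antagonist qHTS measuring cAMP by HTRF. The cells are exposed to compound for 10 min, then to NKH477 (200 nM) and quinpirole (12 nM) for 30 min at RT, with Ro20-1724 (0.1 mM) present throughout.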

Experiment [13] in a line: p53 small molecule agonists, cell-based qHTS assay with rat liver microsomes: qHTS cell viability counter screen (AID 1963580). Note: nearly all actives have a fitted effect of over 45% in size. The procedure, abridged:
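p53RE-bla HCT-116 cells (4,000/well) rested 5 h at 37 C, then given Tox21 compounds in DMSO with rat liver microsomes (0.5 mg/mL final) plus NADPH (0.5 mg/mL final) for 16 h at 37 C. Viability read by CellTiter-Glo luminescence after 30 min at room temperature.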

Experiment [14] can be described thus: p53 small molecule agonists, cell-based qHTS assay (AID 1963582; active = well fitted activation curve with a large enough effect in the signal ratio in the repeat runs, not every such curve was filed as active; the % refers to the signal ratio). The procedure, abridged:
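Reporter line: p53RE-bla. Pre-incubation 5 h, 37 C, 5% CO2; compound (DMSO, pin tool) 16 h, 37 C; B/G FRET substrate 2 h RT; fluorescence intensity read.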

A short description of experiment [15]: cAMP Responsive Elements (CRE) small molecule agonists, cell-based qHTS assay (AID 1963590). The procedure, abridged:
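HEK 293T CRE-bla, 2,000 cells/well, 18 h preincubation 37 C/5% CO2; cpds (DMSO) pinned, 3 h; LiveBLAzer B/G FRET substrate, 2 h RT.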

The nature of experiment [16]: cAMP Responsive Elements (CRE) small molecule antagonists, cell-based qHTS assay (AID 1963591; active = well fitted inhibition curve with a large enough effect in the signal ratio in the repeat runs, not every such curve was filed as active; the % refers to the signal ratio). The procedure, abridged: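 Beta-lactamase reporter read by FRET substrate (LiveBLAzer B/G) after 2 h at room temperature. CRE-bla HEK293T cells had received compound plus 0.25 uM (final) NKH477 for 3 h at 37 °C.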
For experiment [17], the target named is Beta-2 adrenergic receptor (Homo sapiens) (UniProt P07550). Briefly: Adrenergic beta2 receptor (ADRB2) small molecule agonists, cell-based qHTS assay (AID 1963593).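 Note: CHO cells stably overexpressing human ADRB2.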 The procedure, abridged: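 CHO cells stably over-expressing ADRB2 were plated overnight at 37C, then dosed with compounds plus a stimulation mix containing 100uM IBMX and 25uM Ro-20-1724 for 0.5hr at room temperature. cAMP was measured by HTRF competition, 1hr.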

Experiment [18] deals with D(2) dopamine receptor (Homo sapiens) (UniProt P14416). Description: Dopamine D2 receptor (DRD2) small molecule agonists, cell-based qHTS assay (AID 1963594). Note: nearly all actives have a fitted effect of over 35% in size. The procedure, abridged: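 HEK293 cells stably expressing DRD2 were cultured 24 h at 37 C, then given Ro20-1724 (0.1 mM final) and compounds for 10 min at room temperature. NKH477 (200nM) was then added for 30 min. cAMP was read by HTRF.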

Experiment [19] is described as follows: G protein-coupled receptor (GPCR) small molecule agonists, calcium flux assay: HEK293 wild type cell line counter screen (AID 1920065). The procedure, abridged:
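Kinetic fluorescence at Ex/Em 480/540, recorded every second over 3 min, served as the read-out after compound addition. Each compound was tested at 15 concentrations in triplicate on cells pre-loaded with calcium dye for 1 h.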

A short description of experiment [20]: p53 small molecule agonists, cell-based qHTS assay with human liver microsomes: qHTS cell viability counter screen (AID 1963579). Note: nearly all actives have a fitted effect of over 45% in size. The procedure, abridged:
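Tox21 library compounds, delivered from DMSO stocks, were tested on p53RE-bla cells together with 0.5 mg/mL human liver microsomes and 0.5 mg/mL NADPH (final) over 16 h at 37 C; CellTiter-Glo luminescence served as the cytotoxicity measure.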

Unmarked numbers belong to inactive results. Results filed as inconclusive are left out. Activity calls are given as the source filed them. Unless noted, calls come from the whole dose curve.
% is set by controls: 0 for no effect and ±100 for the full control effect.

Chain of Beta-2 adrenergic receptor (Homo sapiens) (P07550 whole entry, looked up): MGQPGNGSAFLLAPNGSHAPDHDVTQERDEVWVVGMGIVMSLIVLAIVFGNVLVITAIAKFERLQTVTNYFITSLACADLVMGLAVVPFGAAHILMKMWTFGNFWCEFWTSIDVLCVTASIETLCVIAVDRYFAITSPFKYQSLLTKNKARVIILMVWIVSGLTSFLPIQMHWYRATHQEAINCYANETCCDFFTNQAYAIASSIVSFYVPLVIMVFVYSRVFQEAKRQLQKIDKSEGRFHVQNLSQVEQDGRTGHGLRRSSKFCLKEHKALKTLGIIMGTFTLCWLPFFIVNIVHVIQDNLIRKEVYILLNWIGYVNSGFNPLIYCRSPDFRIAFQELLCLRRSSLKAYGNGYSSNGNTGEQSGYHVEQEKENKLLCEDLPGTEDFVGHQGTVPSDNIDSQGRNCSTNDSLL
Chain of D(2) dopamine receptor (Homo sapiens) (P14416 whole entry, looked up): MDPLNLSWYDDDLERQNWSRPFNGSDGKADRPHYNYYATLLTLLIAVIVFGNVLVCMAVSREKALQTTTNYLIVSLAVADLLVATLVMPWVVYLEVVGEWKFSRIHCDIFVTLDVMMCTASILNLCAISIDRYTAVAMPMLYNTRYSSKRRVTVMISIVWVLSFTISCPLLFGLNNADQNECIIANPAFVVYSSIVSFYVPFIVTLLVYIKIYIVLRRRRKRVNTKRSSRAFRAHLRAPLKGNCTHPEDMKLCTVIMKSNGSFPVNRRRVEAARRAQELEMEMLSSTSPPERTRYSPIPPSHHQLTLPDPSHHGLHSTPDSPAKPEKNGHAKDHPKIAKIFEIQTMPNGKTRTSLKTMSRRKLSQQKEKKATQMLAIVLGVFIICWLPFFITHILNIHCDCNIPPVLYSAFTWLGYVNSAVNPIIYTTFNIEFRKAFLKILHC
Chain of Muscarinic acetylcholine receptor M1 (Homo sapiens) (P11229 whole entry, looked up): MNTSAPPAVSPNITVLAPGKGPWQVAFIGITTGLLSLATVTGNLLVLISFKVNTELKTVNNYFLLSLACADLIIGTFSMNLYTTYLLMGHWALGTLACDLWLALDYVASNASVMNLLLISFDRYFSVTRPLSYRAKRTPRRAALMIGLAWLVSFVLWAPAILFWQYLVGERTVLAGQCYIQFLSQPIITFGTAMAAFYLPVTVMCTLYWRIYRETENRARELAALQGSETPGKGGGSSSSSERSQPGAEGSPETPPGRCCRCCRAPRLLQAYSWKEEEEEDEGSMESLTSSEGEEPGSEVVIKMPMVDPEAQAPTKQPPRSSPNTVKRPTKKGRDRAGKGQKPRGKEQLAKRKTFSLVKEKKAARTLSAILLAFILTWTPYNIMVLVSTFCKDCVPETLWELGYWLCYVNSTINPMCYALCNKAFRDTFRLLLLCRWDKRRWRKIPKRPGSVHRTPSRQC
Chain of 5-hydroxytryptamine receptor 2A (Homo sapiens) (P28223 whole entry, looked up): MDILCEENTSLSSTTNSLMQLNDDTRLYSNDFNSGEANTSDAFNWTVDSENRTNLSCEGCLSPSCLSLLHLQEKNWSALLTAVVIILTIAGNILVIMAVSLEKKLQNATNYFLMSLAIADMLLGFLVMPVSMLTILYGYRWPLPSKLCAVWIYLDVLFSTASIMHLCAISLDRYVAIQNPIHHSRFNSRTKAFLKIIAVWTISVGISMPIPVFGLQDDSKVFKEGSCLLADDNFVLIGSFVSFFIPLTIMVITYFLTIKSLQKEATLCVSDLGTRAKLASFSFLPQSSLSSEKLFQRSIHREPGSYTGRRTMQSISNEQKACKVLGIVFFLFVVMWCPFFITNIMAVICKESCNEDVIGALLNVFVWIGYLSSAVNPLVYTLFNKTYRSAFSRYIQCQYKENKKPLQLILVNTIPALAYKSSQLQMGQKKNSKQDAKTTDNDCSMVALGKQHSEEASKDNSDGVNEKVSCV
Chain of Gonadotropin-releasing hormone receptor (Homo sapiens) (P30968 whole entry, looked up): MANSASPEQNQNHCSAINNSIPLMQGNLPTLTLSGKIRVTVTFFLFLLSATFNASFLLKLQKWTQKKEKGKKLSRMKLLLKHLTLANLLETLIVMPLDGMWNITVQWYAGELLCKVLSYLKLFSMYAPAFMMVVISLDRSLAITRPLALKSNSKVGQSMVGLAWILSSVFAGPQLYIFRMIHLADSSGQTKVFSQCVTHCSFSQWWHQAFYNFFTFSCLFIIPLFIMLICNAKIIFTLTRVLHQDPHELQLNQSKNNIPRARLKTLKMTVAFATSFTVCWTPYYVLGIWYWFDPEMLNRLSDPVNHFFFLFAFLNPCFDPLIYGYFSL

With `C/C=C\C/C=C/CCCCCCCCOC(C)=O`, the Potency result in experiment [1], in [3], in experiment [4], in [5], in [6] and in [7] was “inactive” in each case. The Potency entry in [8], in experiment [9], in [10], in experiment [11] and in experiment [12] was “inactive” each time. In [2], the Potency is 68.6 µM (active).
For the molecule `CC(C)C[C@@H](N)C(=O)O`, the results for the activity change, negative = cytotoxicity in experiment [1], in experiment [13] and in experiment [6] were 2.62% [at 19 µM], -0.234% [at 13.5 µM] and -2.8% [at 13.5 µM], respectively. Moreover, the activity, positive = activation in experiment [2] is -3.08% [at 19 µM]. In addition, the activity change in [3] is 0.203% [at 11.8 µM, stronger effect = higher value]. The activation in experiment [4] is -1.67% [at 13.5 µM]; in experiment [5] it was -1.65% [at 13.6 µM]; in experiment [14] it was -0.189% [at 13.5 µM]; in experiment [8], 2.38% [at 15.9 µM]; in [10], 10.1% [at 15.8 µM]; in experiment [15], 0.0359% [at 19 µM]. In addition, the activation in experiment [18] is 5.36% [at 19 µM]. The values for the activity change, negative = inhibition in [16], in experiment [11] and in [12] were -5.02% [at 18.9 µM], 9.37% [at 19 µM] and 4.57% [at 18.9 µM], respectively. Besides, in [17], the Potency result was “inactive”.
Turning to `CCCCC1CCCCC(=O)O1` (centres undefined), the Potency result in [1], in experiment [2], in experiment [4], in experiment [5], in experiment [20] and in experiment [13] was “inactive” each time. For the same molecule, the Potency result in [6], in experiment [14], in experiment [7], in experiment [8], in experiment [9] and in experiment [10] was “inactive” each time. Further, the Potency entry in experiment [11], in [17], in [18] and in [12] was “inactive” each time. In addition, the result in experiment [19] was inactive.
Take `CC(C)(O)c1ccccc1`: the Potency result in experiment [1], in [2], in experiment [3], in [4], in experiment [13] and in experiment [14] was “inactive” each time. Besides, the Potency entry in experiment [7], in [8], in experiment [9], in experiment [10], in experiment [15] and in [16] was “inactive” throughout. Also, the Potency entry in [11] and in [12] was “inactive” throughout. The result in experiment [19] was inactive.
On to `Nc1cccc(S(=O)(=O)c2cccc(N)c2)c1`, for which the Potency entry in experiment [1], in [2], in experiment [3], in experiment [4], in experiment [5] and in experiment [20] was “inactive” in each case. Further, the Potency entry in experiment [13], in experiment [6], in experiment [7], in experiment [8], in [10] and in experiment [15] was “inactive” each time. Besides, the Potency entry in experiment [11], in [17] and in experiment [12] was “inactive” throughout.
`CCCCCO`: the Potency result in experiment [1], in [2], in experiment [4], in experiment [5], in experiment [20] and in experiment [13] was “inactive” in each case. Further, the Potency result in experiment [6], in [14], in experiment [7], in [8], in experiment [9] and in [10] was “inactive” in each case. Also, the Potency result in experiment [15], in [16], in [18] and in experiment [12] was “inactive” throughout. The outcome in [19] was inactive.
In the case of `Nc1ccc(NC(=O)c2ccc(N)cc2)cc1`, the Potency result in experiment [1], in experiment [2], in [4], in [5], in [20] and in [13] was “inactive” in each case. The Potency entry in experiment [6], in experiment [14], in experiment [7], in experiment [8], in experiment [9] and in [10] was “inactive” throughout. For the same molecule, the Potency entry in experiment [15], in experiment [16], in experiment [18] and in [12] was “inactive” throughout. The outcome in [19] was inactive.

Source of the values: PubChem BioAssay (Tox21).
